From PubChem BioAssay come the findings set out here.

Experiment [1] is described as follows: yeast TOR pathway RPL19A-GFP modulators, primary screen, cell-based, S. cerevisiae, multiplex flow cytometry (AID 1862; in the data active = percent of DMSO control GFP below about 86%;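 note: lower values mimic rapamycin by blocking the RPL19A rise seen in DMSO cells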). To be noted: S. cerevisiae RPL19A-GFP strain, flow cytometry fluorescence, 3 h; at 10 µM; stronger effect = lower value. On the technique in general: Flow cytometry measures light scatter and fluorescence of single cells or particles in a stream.
Experiment [2] can be described thus: modulators of MEP2-GFP levels in yeast, primary screen, S. cerevisiae, multiplex flow cytometry (AID 1867;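 active = GFP response, as percent of the DMSO control, above the screen-wide mean plus 3 SD, about 139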;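 note: median GFP channel fluorescence of barcode-gated MEP2-GFP cells measured by flow cytometry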). Conditions: S. cerevisiae MEP2-GFP strain, 3 h, at 10 µM, stronger effect = higher value, 100% means same as DMSO wells.
A short description of experiment [3]: modulators of CIT2-GFP expression in yeast, primary screen, S. cerevisiae, GFP fusion, multiplex flow cytometry (AID 1870;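 active = percent response above a set limit, the screen-wide mean plus 3 SD, cut at about 130% in these data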;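 note: barcoded CIT2-GFP strain pooled with four other GFP strains with rapamycin as positive control; median GFP fluorescence per well over plate mean of DMSO wells so 100% = DMSO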). To be noted: 3 h, at 10 µM, stronger effect = higher value.
Experiment [4] can be described thus: modulators of LAP4-GFP expression in yeast, primary screen, S. cerevisiae, multiplex flow cytometry (AID 1873;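 active = GFP signal, as percent of the solvent control, above the screen mean plus 3 SD, about 149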). To be noted: 3 h, at 10 µM, stronger effect = higher value.
Experiment [5] can be described thus: modulators of AGP1-GFP expression in yeast TOR pathway, primary screen, cell-based, multiplex flow cytometry, S. cerevisiae (AID 1887;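 active = GFP signal above the screen-wide mean plus 3 SD, that is over about 124.5% of the solvent control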;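 note: AGP1-GFP fusion strain of S. cerevisiae within a five-strain barcoded multiplex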). To be noted: 3 h, at 10 µM, stronger effect = higher value.
Experiment [6] can be described thus: inhibitors of CD8+ T cell-vesicle binding, pilot screen, LFA-1/ICAM-1 modulator project, MLPCN validation set, flow cytometry (AID 2523;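 active = response below a set limit, under 55% cells CD8-positive and vesicle-bound, and CD8 cells' 90th-percentile brightness under 279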;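 for vesicle binding response: mean PE anti-B7-1 fluorescence of CD8+ cells relative to row control; 100% = QL9-loaded vesicles with DMSO vehicle in the same plate row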). To be noted: 2C mouse CD8+ T cells, at 7 µM, stronger effect = lower value; double positive events: measured here: CD8+/vesicle+ event percentage.
Experiment [7] has as its target Integrin beta-1 (Homo sapiens) + Integrin alpha-4 (Homo sapiens) (UniProt P13612+P05556). The experiment in a line: inhibition of HUTS-21 binding to VLA-4, pilot screen, VLA-4 allosteric modulator project, U937 cells, HUTS-21 mAb, flow cytometry, validation set (AID 2674;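 active = inhibition above 50%, about 3 SD of the validation set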;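 note: antibody binding induced by the VLA-4 ligand LDV present at three times its Kd; 0% = LDV ligand with antibody and no compound and 100% = antibody without LDV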). To be noted: HUTS-21 LIBS mAb binding, at 6.7 µM, stronger effect = higher value, binding induced by LDV ligand.

A short description of experiment [8]: superoxide lowering in aged yeast cells, pilot screen, validation compound set (AID 2706;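 active = superoxide response below 65% of plate, a cut near 3 SD across the whole screen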;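 note: yeast exposed to compound for one week at 30 degrees C before staining; 100% = mean of all compound wells on the same plate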). Conditions: S. cerevisiae aging, superoxide DHE fluorescence; at 10 µM; stronger effect = lower value.
Experiment [9] has as its target Beta-adrenergic receptor kinase 1 (Homo sapiens) (UniProt P25098). The experiment is described as follows: GRK2 binders displacing RNA aptamer, biochemical, validation, human GRK2, bead flow cytometry (AID 488806;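 active = aptamer binding inhibition above 30%, about 3 SD of noise from non-fluorescent compounds; inactive = inhibition at or below 30%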). Conditions: bead-bound GRK2, FAM-aptamer displacement, at 10 µM, stronger effect = higher value.
The target in experiment [10] is Beta-2 adrenergic receptor (Homo sapiens) (UniProt P07550). The experiment is described as follows: beta2AR agonists driving receptor internalization, pilot screen, cell-based, FAP fluorogen, flow cytometry, validation set (AID 504459;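 active = percent response above 42, roughly 3 SD of non-fluorescent test compounds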;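 note: agonist-driven loss of surface beta2AR via internalization measured by FAP dye flow cytometry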). Conditions: Am2.2-beta2AR cells, FAP surface receptor flow cytometry; at 10 µM; stronger effect = higher value.
Experiment [11] addresses AP-2 complex subunit beta (Homo sapiens) (UniProt P63010). The experiment is described as follows: inhibitors of arrestin peptide binding to AP2, pilot screen, biochemical, validation set, GST-AP2 beads, flow cytometry (AID 504541;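 active = inhibition above 54%, about 3 SD of non-fluorescent compounds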;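 note: AP2 carries R879A mutation and is captured from E. coli lysate; bead-bound FITC arrestin peptide fluorescence measuring arrestin peptide binding to AP2; 0% = DMSO wells and 100% = excess unlabeled arrestin peptide control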). To be noted: FITC arrestin peptide, at 10 µM, stronger effect = higher value, AP2 beta2 appendage fragment, R879A mutant.
A short description of experiment [12]: yeast V-ATPase proton transport modulators, S. cerevisiae, pHLuorin, HTS validation (AID 504600; in the data active = response above about 15%;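 note: plate controls were DMSO for no effect and reference compound for full effect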). To be noted: S. cerevisiae pHLuorin cytosolic pH, at 10 µM, stronger effect = higher value.
For experiment [13], the system named is anti-desmoglein-3 scFv antibody binding to human DSG3. The experiment is described as follows: inhibitors of anti-DSG3 scFv binding to DSG3, pilot screen, biochemical, validation compound set, bead-based, flow cytometry (AID 588368).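 Note: signal is the median channel fluorescence of bead-bound GFP antibody.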 Conditions: Protein G beads, DSG3-Fc, scFv-GFP binding, at 10 µM, stronger effect = lower value.
A short description of experiment [14]: inhibitors of fungal efflux pumps CDR1, CDR2, MDR1, pilot screen, validation compound set, multiplex, phenotypic (AID 588506;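 active = efflux inhibition above 0.42, the validation set average plus 4 SD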;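 note: Nile Red retained in cells so higher fluorescence means more efflux inhibition; 0 = negative control wells and 1 = enniatin B 25 µM full block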). To be noted: S. cerevisiae pump-expressing triplex, Nile Red efflux flow cytometry; at 10 µM; stronger effect = higher value; the pumps come from Candida albicans.
In experiment [15] the target is ATP-binding cassette sub-family B member 6 (Homo sapiens) (UniProt Q9NP58). The experiment in a line: ABCB6 transporter inhibitors, pilot screen, K562-ABCB6 cells, flow cytometry, validation set (AID 588550;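 active = inhibition above the screen-wide mean plus 3 SD, about 51%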;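 note: 0% = DMSO wells and 100% = benzethonium chloride 70 µM positive control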). To be noted: K562-ABCB6 porphyrin accumulation, 1 h, at 10 µM, stronger effect = higher value.
Experiment [16] can be described thus: promoters of myeloid differentiation in arrested cells, primary screen, cell-based, GFP/MAC1 double positive, flow cytometry, validation set (AID 588685;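 active = differentiation response of at least 50%, scaled between solvent and reference control, from cells with both markers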;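 note: compound exposure lasts four days before antibody staining and flow analysis; 0% = DMSO wells and 100% = 5 µM fulvestrant positive control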). To be noted: ER-HoxA9 marrow cells, stronger effect = higher value, normalized: vehicle 0, fulvestrant 100.

Inconclusive results are not listed. Activity calls are given as the source filed them.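 Rule for the calls, unless noted: active = binding below the plate cutoff, the plate median minus 3 SD, with a reading above zero; inconclusive = below the plate cutoff but reading exactly zero; inactive = the rest.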

Sequence of Beta-2 adrenergic receptor (Homo sapiens) (P07550 whole entry, looked up): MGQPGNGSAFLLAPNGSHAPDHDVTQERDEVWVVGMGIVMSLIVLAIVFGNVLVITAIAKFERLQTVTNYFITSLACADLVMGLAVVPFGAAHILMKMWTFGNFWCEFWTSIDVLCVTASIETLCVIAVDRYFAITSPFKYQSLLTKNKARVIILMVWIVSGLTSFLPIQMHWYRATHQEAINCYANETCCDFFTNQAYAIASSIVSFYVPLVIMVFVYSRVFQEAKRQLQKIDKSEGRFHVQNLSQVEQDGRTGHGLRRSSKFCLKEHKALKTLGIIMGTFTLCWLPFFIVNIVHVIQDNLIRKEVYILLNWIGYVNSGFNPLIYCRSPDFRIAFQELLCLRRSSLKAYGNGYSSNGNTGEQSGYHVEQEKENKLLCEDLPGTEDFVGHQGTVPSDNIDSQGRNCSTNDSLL
Sequence of ATP-binding cassette sub-family B member 6 (Homo sapiens) (Q9NP58 whole entry, looked up): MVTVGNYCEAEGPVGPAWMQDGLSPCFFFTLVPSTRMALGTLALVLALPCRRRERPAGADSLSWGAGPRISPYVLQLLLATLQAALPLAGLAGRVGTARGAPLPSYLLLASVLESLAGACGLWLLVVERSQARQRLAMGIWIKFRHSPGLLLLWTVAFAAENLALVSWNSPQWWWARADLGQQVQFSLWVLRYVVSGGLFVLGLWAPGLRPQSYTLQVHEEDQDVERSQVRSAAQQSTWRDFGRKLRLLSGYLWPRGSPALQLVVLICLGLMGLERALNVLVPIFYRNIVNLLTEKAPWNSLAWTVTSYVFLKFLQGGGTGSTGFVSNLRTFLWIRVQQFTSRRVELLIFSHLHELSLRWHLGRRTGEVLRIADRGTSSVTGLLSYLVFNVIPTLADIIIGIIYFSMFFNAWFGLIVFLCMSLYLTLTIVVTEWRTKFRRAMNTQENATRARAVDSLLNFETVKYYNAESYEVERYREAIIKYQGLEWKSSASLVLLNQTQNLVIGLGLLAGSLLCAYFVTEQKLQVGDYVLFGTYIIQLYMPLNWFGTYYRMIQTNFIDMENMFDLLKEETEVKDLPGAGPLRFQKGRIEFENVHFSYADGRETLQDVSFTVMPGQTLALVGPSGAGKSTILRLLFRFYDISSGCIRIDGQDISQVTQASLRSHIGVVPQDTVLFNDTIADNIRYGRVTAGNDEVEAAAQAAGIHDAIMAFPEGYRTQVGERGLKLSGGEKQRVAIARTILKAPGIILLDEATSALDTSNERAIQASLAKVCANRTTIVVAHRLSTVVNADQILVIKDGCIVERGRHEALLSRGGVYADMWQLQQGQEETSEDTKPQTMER
Sequence of Beta-adrenergic receptor kinase 1 (Homo sapiens) (P25098 whole entry, looked up): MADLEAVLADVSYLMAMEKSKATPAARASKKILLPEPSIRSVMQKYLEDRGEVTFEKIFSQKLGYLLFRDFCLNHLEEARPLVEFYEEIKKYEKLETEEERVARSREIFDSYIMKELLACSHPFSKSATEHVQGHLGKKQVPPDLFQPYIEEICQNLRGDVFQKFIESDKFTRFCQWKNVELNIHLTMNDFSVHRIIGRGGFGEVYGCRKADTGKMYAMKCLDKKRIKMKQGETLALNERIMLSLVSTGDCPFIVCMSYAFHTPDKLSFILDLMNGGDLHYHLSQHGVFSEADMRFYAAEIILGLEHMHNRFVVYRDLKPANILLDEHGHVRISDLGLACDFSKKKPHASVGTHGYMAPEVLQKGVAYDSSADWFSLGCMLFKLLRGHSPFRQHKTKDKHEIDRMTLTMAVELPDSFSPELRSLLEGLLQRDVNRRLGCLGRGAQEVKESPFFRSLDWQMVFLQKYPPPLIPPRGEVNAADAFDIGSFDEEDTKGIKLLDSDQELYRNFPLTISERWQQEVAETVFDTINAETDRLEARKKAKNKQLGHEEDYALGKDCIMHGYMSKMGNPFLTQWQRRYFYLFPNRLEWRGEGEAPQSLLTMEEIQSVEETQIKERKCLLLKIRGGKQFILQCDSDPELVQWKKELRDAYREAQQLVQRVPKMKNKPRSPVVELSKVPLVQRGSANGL
Sequence of AP-2 complex subunit beta (Homo sapiens) (P63010 whole entry, looked up, the tested form may be a part, one chain of several): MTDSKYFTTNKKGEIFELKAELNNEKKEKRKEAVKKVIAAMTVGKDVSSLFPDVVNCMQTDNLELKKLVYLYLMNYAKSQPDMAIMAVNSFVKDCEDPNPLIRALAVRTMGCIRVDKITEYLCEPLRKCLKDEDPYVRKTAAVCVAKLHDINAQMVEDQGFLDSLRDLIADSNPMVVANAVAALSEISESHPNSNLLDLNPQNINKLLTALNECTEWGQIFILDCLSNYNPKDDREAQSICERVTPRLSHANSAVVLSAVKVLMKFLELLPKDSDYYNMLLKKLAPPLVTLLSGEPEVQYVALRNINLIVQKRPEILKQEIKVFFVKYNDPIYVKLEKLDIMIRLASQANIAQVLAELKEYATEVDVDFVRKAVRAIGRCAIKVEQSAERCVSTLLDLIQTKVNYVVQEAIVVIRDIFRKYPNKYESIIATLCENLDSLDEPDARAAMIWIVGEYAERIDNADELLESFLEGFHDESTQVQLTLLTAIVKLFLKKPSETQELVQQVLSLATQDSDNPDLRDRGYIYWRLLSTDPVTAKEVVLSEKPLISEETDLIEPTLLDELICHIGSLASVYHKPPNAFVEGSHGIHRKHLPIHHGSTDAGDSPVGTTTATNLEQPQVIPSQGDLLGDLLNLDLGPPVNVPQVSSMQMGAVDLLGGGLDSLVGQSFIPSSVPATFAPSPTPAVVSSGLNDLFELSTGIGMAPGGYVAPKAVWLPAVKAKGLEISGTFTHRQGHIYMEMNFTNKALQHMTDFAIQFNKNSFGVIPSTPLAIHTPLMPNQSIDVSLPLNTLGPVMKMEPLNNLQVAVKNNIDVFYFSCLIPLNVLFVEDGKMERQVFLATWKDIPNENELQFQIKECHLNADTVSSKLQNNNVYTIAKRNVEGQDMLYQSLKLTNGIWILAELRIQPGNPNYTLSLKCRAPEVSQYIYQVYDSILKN
Sequence of Integrin beta-1 (Homo sapiens) + Integrin alpha-4 (Homo sapiens) (P05556 whole entry, looked up): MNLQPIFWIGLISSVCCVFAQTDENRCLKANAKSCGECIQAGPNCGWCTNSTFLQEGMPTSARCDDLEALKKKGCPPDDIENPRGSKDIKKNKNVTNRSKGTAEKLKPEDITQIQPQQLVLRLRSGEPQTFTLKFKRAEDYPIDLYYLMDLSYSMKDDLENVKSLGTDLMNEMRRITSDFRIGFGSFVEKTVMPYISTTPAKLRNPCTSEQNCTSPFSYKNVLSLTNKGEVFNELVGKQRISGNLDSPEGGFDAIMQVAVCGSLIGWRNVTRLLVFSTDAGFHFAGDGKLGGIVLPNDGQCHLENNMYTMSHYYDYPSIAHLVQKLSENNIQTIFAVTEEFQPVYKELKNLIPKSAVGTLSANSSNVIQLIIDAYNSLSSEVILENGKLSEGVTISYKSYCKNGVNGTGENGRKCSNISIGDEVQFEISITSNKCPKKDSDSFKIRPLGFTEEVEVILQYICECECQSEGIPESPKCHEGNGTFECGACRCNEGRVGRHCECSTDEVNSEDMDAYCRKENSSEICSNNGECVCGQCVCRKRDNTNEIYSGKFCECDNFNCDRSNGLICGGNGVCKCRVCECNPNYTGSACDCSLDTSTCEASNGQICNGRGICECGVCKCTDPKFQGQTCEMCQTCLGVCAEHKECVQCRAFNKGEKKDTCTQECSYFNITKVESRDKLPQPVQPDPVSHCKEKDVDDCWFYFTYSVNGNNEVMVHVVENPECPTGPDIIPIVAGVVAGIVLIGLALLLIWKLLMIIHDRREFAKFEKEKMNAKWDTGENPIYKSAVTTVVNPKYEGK
Sequence of Integrin beta-1 (Homo sapiens) + Integrin alpha-4 (Homo sapiens) (P13612 whole entry, looked up): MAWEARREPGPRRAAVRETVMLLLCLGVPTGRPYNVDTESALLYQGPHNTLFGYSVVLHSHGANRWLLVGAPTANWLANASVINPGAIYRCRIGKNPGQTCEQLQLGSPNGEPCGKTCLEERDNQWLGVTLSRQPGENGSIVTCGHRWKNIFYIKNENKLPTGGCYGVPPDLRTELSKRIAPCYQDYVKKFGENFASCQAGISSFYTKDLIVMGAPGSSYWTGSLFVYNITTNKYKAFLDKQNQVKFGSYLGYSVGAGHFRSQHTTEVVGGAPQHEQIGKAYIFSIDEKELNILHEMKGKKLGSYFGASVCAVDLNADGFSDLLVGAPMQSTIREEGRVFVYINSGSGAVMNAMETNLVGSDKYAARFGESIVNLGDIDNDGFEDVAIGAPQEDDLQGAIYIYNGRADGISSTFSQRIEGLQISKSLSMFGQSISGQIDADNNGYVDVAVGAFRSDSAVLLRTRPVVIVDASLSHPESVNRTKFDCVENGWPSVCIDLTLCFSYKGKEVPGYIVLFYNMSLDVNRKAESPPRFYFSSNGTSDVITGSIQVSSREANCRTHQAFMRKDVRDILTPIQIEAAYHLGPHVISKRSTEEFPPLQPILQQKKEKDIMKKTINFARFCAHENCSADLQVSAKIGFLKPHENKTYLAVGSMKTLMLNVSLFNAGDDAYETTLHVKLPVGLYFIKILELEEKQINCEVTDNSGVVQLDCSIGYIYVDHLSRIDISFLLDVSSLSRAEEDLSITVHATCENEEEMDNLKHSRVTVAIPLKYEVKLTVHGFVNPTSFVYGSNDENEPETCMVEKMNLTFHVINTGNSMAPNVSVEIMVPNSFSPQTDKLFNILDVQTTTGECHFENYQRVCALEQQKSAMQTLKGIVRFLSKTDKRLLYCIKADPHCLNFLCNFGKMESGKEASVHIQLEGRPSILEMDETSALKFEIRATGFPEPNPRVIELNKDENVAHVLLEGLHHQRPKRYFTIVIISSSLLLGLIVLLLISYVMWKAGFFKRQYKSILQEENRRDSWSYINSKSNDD

As for `COc1cc(OC)cc(C(C)=O)c1`, the percent of DMSO control GFP in [1] was 96% (inactive). Further, the GFP response vs DMSO is 91.8% (inactive) in experiment [2] and 99.5% (inactive) in [4]. Moreover, the percent response of DMSO control in [3] is 95.1% (inactive). In experiment [5], the GFP response, % of DMSO is 104% (inactive). The compound also displayed a double positive events in experiment [6] of 68.7%. The vesicle binding response in [6] is 149% (inactive). In addition, the results for the inhibition in experiment [7], in experiment [11] and in [15] were 14.2% (inactive), -2.85% (inactive) and 5% (inactive), respectively. In addition, in experiment [8], the superoxide response (% of plate) is 94.5% (inactive). Besides, the aptamer binding inhibition in experiment [9] was 9% (inactive). Besides, the response was -14.6% (inactive) in experiment [10] and -2.23% (inactive) in experiment [12]. Besides, the binding (% of control) in [13] was 81.3% (inactive). The efflux inhibition (fraction of control) in [14] is 0 (inactive). Also, the differentiation response in experiment [16] was -6.96% (inactive).
For the compound `COCCNC(=O)CSc1ccc(Cl)cc1`, the percent of DMSO control GFP in [1] was 104% (inactive). For the same compound, the GFP response vs DMSO is 106% (inactive) in experiment [2] and 88.7% (inactive) in experiment [4]. For the same compound, in [3], the percent response of DMSO control is 105% (inactive). Also, the GFP response, % of DMSO in experiment [5] is 103% (inactive). Moreover, the double positive events in experiment [6] amounted to 62.8%. Also, the vesicle binding response in [6] is 245% (inactive). The inhibition is -0.45% (inactive) in experiment [7], 7.8% (inactive) in [11] and 10% (inactive) in experiment [15]. Moreover, the superoxide response (% of plate) in [8] was 112% (inactive). Besides, the aptamer binding inhibition in experiment [9] is 1% (inactive). Moreover, the response in experiment [10] is -6.87% (inactive); in experiment [12], -1.2% (inactive). Also, the binding (% of control) in [13] is 92% (inactive). Moreover, the efflux inhibition (fraction of control) in [14] was 0.14 (inactive). The differentiation response in experiment [16] is -12.5% (inactive).
As to `CCC(C)NCCOc1ccccc1C` (stereo not given), in experiment [1], the percent of DMSO control GFP was 104% (inactive). Also, the figures for the GFP response vs DMSO in experiment [2] and in [4] were 101% (inactive) and 97% (inactive), respectively. In addition, the percent response of DMSO control in experiment [3] is 105% (inactive). In [5], the GFP response, % of DMSO was 108% (inactive). The double positive events in [6] is 61.2%. The vesicle binding response in [6] was 115% (inactive). Moreover, the inhibition in experiment [7] is 5.61% (inactive); in [11] it was 29% (inactive); in experiment [15], 12% (inactive). Moreover, the superoxide response (% of plate) in [8] is 104% (inactive). Further, in experiment [9], the aptamer binding inhibition was -4% (inactive). Besides, the response is -6.41% (inactive) in experiment [10] and -2.79% (inactive) in experiment [12]. For the same compound, the binding (% of control) in [13] was 96.8% (inactive). In addition, the efflux inhibition (fraction of control) in [14] is -0.61 (inactive). Besides, in [16], the differentiation response is -16.3% (inactive).
Regarding `CC12CN3CC(C)(CN(C1)C3c1ccc([N+](=O)[O-])o1)C2` (stereo not given), the percent of DMSO control GFP in [1] was 102% (inactive). Further, the figures for the GFP response vs DMSO in [2] and in experiment [4] were 101% (inactive) and 96% (inactive), respectively. The percent response of DMSO control in experiment [3] was 95.4% (inactive). Moreover, in [5], the GFP response, % of DMSO was 91.5% (inactive). Also, the double positive events in [6] is 64.6%. Also, the vesicle binding response in [6] is 1050% (inactive). The inhibition in experiment [7] was 12% (inactive); in experiment [11], 1.92% (inactive); in experiment [15], -9% (inactive). Also, the superoxide response (% of plate) in experiment [8] was 111% (inactive). In addition, the aptamer binding inhibition in [9] was 5% (inactive). The response in [10] was -5.46% (inactive); in experiment [12], 2.45% (inactive). Moreover, the binding (% of control) in [13] is 93.8% (inactive). For the same compound, in [14], the efflux inhibition (fraction of control) was -0.1 (inactive). Also, the differentiation response in experiment [16] is 7.09% (inactive).
Turning to `CC(=O)Nc1c(I)c(NC(C)=O)c(I)c(C(=O)O)c1I`, in experiment [1], the percent of DMSO control GFP is 89.3% (inactive). Besides, the GFP response vs DMSO was 123% (inactive) in experiment [2] and 78.1% (inactive) in experiment [4]. Besides, the percent response of DMSO control in experiment [3] was 104% (inactive). In addition, the GFP response, % of DMSO in experiment [5] was 94% (inactive). The compound further gave a double positive events in [6] of 58.9%. Further, the vesicle binding response in [6] is 171% (inactive). Besides, the inhibition in experiment [7] was 10.3% (inactive); in experiment [11], 2.48% (inactive); in [15], 9% (inactive). For the same compound, the superoxide response (% of plate) in experiment [8] was 103% (inactive). In addition, the aptamer binding inhibition in experiment [9] is -1% (inactive). Besides, the values for the response in experiment [10] and in [12] were -8.3% (inactive) and 1.06% (inactive), respectively. Also, the binding (% of control) in [13] is 95% (inactive). Further, the efflux inhibition (fraction of control) in [14] is 0.12 (inactive). Also, the differentiation response in experiment [16] was 2.46% (inactive).

The inhibition is the relative decrease from the control value, in per cent.
